An excerpt weighted towards active compounds, which were near 10% of everything screened.
RORgamma inh = ROR gamma (mouse) transcription inhibition | Potency, µM (titrated, usually from 53.6 µM), actives largely listed as inhibitors | Drosophila S2 Gal4-RORgamma UAS-luciferase reporter, 20 h | 5.4% of 310,000 active; also: nearly all actives have a fitted effect of over 60% in size
Target sequence (P51450 whole entry, looked up, the tested form may be a part): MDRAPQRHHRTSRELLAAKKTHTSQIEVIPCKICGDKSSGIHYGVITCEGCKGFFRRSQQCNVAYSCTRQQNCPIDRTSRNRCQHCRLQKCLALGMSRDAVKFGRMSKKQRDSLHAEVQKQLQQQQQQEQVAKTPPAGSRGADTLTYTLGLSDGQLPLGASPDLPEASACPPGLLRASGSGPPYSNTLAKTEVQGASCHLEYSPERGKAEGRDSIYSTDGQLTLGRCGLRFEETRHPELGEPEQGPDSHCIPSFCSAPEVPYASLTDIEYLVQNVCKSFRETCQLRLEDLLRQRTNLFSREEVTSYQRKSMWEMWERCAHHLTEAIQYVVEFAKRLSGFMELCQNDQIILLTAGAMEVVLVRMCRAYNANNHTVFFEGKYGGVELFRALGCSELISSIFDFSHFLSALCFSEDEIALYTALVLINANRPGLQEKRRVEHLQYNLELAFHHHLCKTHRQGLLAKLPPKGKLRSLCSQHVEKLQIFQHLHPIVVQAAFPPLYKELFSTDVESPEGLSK
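Compounds are pin-transferred onto Drosophila Schneider cells expressing a copper-inducible Gal4–ROR gamma transactivation domain fusion. After 1 hr, copper sulfate is added to 700 uM final; luciferase is read 20 hr later.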
SW480 rereplic = inducers of DNA re-replication in SW480 colon cancer cells | Potency, µM (series often up to 46.1 µM), most hits filed as activators | 1.8% of 340,000 active | SW480 DNA re-replication, Hoechst DNA content imaging, 48 h; also: nearly all actives have a fitted effect of over 55% in size
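Compounds, transferred as 23 nL by pin tool, were incubated with cells for 48 hr; DNA content per nucleus was then quantified by Hoechst staining and fluorescence plate imaging.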
Gal4-VP16 FLuc = inhibits Gal4-VP16 luciferase reporter, ROR gamma counter-screen; AID 2546; Potency, µM (series often up to 53.6 µM), most hits filed as inhibitors; 3.5% of 310,000 active; Drosophila S2 Gal4-VP16 UAS-luciferase, luminescence, 20 h;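 also: Gal4-VP16 expression switched on by copper sulfate through the metallothionein promoter; nearly all actives have a fitted effect of over 50% in size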
KB-V1 cytotox = KB-V1 MDR subline cytotoxicity; KB-V1 MDR cells viability, CellTiter-Glo, 72 h; Potency, µM (top dose mostly 46.1 µM), hits mostly cytotoxic; 3.4% of 400,000 active; AID 1347076; also: nearly all actives have a fitted effect of over 60% in size
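In this primary screen, KB-V1 cells overexpressing P-gp are incubated with library compounds (lowest to highest concentration) for 72 h at 37 degrees C before a luminescent ATP viability read.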
KB-3-1 tox = kills parental KB-3-1 adenocarcinoma cells. KB-3-1 viability, CellTiter-Glo ATP luminescence, 72 h. AID 1347075. Potency, µM (doses to about 46.1 µM), actives largely listed as cytotoxic. 1.4% of 400,000 active; also: nearly all actives have a fitted effect of over 60% in size
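Cytotoxicity measured as CellTiter-Glo luminescence after 72 h at 37 C. Compound titrations were pinned onto drug-naive KB-3-1 parental adenocarcinoma cells grown in DMEM with 10% FBS, and normalized data fitted to concentration-response curves.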
MCF10A rerep = inducers of DNA re-replication in MCF 10A breast cells; AID 624296; MCF 10A DNA re-replication, Hoechst nuclear intensity, 48 h; 2.9% of 350,000 active; Potency, µM (titrated, usually from 46.1 µM), usual class: activators; also: nearly all actives have a fitted effect of over 50% in size
A number is an active result; . = inactive; ? = inconclusive; / = not tested or not shown; [ ] = another dose, or the depositor's remark. Calls follow the shape of the dose curve; as a rule, active = well fitted curve in the direction sought with a large enough effect; inconclusive = small, poorly fitted or top-dose-only effect, or another doubt; inactive = no such curve, though single readings can be large; an effect the other way counts as inactive or inconclusive.

SMILES	RORgamma inh	SW480 rereplic	Gal4-VP16 FLuc	KB-V1 cytotox	KB-3-1 tox	MCF10A rerep
COC(=O)C1=C(C)N(c2ccccc2)C(=S)NC1c1ccccc1C(F)(F)F (centres undefined)	3.2µM	.	?	.	.	.
COc1ccc(CNC(=S)Nc2cc(OC)ccc2OC)cc1	17.8µM	.	?	.	.	.
CN(C)CCCNc1c2c(nc3ccccc13)CCC2	.	.	.	.	?	.
CN(C)c1ccc(-c2cncnc2Nc2ccccc2)cc1	.	/	.	/	/	/
COc1ccc(CNc2cc(-c3ccoc3)ncn2)c(OC)c1	.	/	.	/	/	/
COc1cccc(CNC(=O)CSc2n[nH]c(-c3ccccc3Cl)n2)c1	/	/	/	.	.	/
Cc1ccc(O)c(C(=O)c2cc(C#N)c(=O)n(-c3nccs3)c2)c1	?	.	.	?	?	12µM
COc1ccccc1NC(=O)c1ccc(COc2ccccc2OC)cc1	/	.	/	.	.	.
Cc1ccn(CCC(=O)Nc2ccc3c(c2)OCO3)n1	.	.	.	.	.	.
Cc1ccccc1NC(=O)c1ccc(N(Cc2ccccc2)S(C)(=O)=O)cc1	/	/	/	?	.	/
Cc1cc(SCC(=O)c2ccc(O)c(O)c2)n2nc(C)c(-c3ccccc3)c2n1	.	7.31µM	.	?	?	?
C=C(c1ccc2nc(NC(=O)OC)[nH]c2c1)c1cccs1	/	0.73µM	/	0.65µM	?	0.58µM
Nc1ccc(-c2nc3ccc(N)cc3[nH]2)cc1	?	.	.	.	.	.
Cc1nn(Cc2cccc(C(=O)NC(C)c3ccc(C(C)(C)C)cc3)c2)c(C)c1[N+](=O)[O-] (centres undefined)	.	.	.	6.51µM	?	?
COCCn1c(C)cc(O)c(C(c2ccccc2Cl)N2CCCCC2)c1=O (centres undefined)	/	/	/	.	.	/
O=C(Nc1nc2ccccc2s1)c1cc(-c2ccco2)nc2ccccc12	?	?	13µM	?	?	?
COc1ccccc1Nc1nc(-c2ccccc2O)nc2ccccc12	.	.	.	.	.	.
COc1cccc2oc(-c3ccccc3)cc(=O)c12	11.2µM	/	?	/	/	/
C[C@H](NC(=O)c1nc[nH]c1C(=O)NCc1ccc(CNC(=O)OC(C)(C)C)cc1)c1ccccc1	/	.	/	?	?	15µM
O=C(CN(C(=O)CCC(=O)Nc1nccs1)c1cccc(F)c1)NCc1ccc(F)cc1	35.5µM	.	.	.	.	?
N#Cc1c(NC(=O)c2ccc([N+](=O)[O-])o2)sc2c1CCC2	?	10.3µM	?	18.4µM	5.17µM	20.6µM
COc1ccc(C(=O)/C=C/c2ccc(O)cc2)c2c1CC(O)C(C)(C)O2 (centres undefined)	/	.	/	?	?	.
CCn1c(=O)cc(OCC(=O)N2CCN(c3cccc(Cl)c3)CC2)c2ccccc21	/	/	/	.	.	/
COc1ccc2[nH]cc(CCNc3cc(-c4ccccc4OC)ncn3)c2c1	.	/	.	/	/	/
CC(=NNC(=S)N(Cc1ccccn1)Cc1ccccn1)c1cnccn1	/	?	/	13µM	?	4.6µM
SMILES	RORgamma inh	SW480 rereplic	Gal4-VP16 FLuc	KB-V1 cytotox	KB-3-1 tox	MCF10A rerep
COc1ccc(C(C)=O)cc1CSc1nc2ccccc2c(=O)n1-c1ccccc1C	.	.	.	21µM	.	.
COc1cc(OC)c(OC)cc1CNc1cc(C)ccc1OC	.	.	.	.	.	.
CCc1ccc(NC(=O)CSc2nc(=O)n(Cc3ccncc3)c3c2CCC3)cc1	/	/	/	.	.	/
COC(=O)C[C@H]1CC[C@@H](NS(=O)(=O)c2ccc(C)cc2)[C@@H](CO)O1	/	/	/	.	.	/
Cc1ccc2nc3sc(C(=O)Nc4ccc(F)cc4)cc3cc2c1	/	/	/	.	.	/
CCOC(=O)c1c(CN(C)C)n(-c2ccccc2)c2cc(Br)c(OC)cc12	.	?	.	20.6µM	?	?
Cc1ccc(C)c(OCCC(=O)OCC(=O)Nc2ccc(Cl)cn2)c1	/	18.4µM	/	.	.	.
COc1ccccc1CNc1cc(-c2ccccc2Cl)ncn1	.	/	.	/	/	/
O=c1[nH]c2ccc(NCc3ccc(-c4ccccc4F)o3)cc2[nH]1	/	/	/	.	.	/
COC(=O)c1cnn(-c2ccccc2)c1/C=N/NC(=S)Nc1ccc(Cl)cc1	0.447µM	.	2µM	.	.	.
CCN1CCc2c(OCC(=O)N3CCc4ccccc43)cccc2C1=O	.	/	.	/	/	/
C/C(=N\NC(=O)c1cccs1)C(C)(C)C	12.6µM	?	?	.	.	.
C=CCN(c1ccc(OC)cc1)S(=O)(=O)c1ccc(Cl)c(C(=O)OCC(=O)c2c(N)n(C)c(=O)n(C)c2=O)c1	/	.	/	16µM	.	.
CCC(=O)N1c2ccc(S(=O)(=O)N3CCCCCC3)cc2CC1C (centres undefined)	/	/	/	.	.	/
Cc1nc2c(sc3nc4c(cc32)COC(C)(C)C4)c(=O)n1Cc1ccccc1	.	.	.	5.2µM	.	.
COc1ccc(S(=O)(=O)c2cn(C)c3cc(N4CCCC4)c(F)cc3c2=O)cc1	/	/	/	.	.	/
COc1ccc(NC(=O)CCCCC#Cc2ccccc2)cc1	.	.	.	.	.	.
Cc1cc(C(=O)CN2C(=O)C(=O)N(CC(C)C)C2=O)c(C)n1C1CC1	/	?	/	18.4µM	.	.
CCNc1ncc2nc(-c3cccc(C#N)c3)c(=O)n(Cc3cccc(OC)c3)c2n1	.	/	.	/	/	/
COC(=O)C1C2CC3c4[nH]c5cc(OC)ccc5c4CCN3CC2CC(OC(=O)c2cc(OC)c(OC)c(OC)c2)C1OC (centres undefined)	.	/	.	/	/	/
Cc1ccc(-n2c3c(cc(C(=O)NCc4ccco4)c2=O)C(=O)CCC3)cc1	.	.	.	.	.	.
O=S(=O)(c1ccccc1)N1CCC2(CCN(Cc3ccccc3)CC2)CC1	.	/	.	/	/	/
Cc1cccc(C)c1NC(=O)C(c1ccnc2ccccc12)N1CCN(CCN(C)C)CC1 (centres undefined)	/	/	/	.	.	/
CC(C)c1ccc(/C=C2\SC(=O)N(CC(=O)NC3C=CS(=O)(=O)C3)C2=O)cc1 (centres undefined)	?	.	4.5µM	.	.	.

Screens deposited in PubChem BioAssay by National Center for Advancing Translational Sciences (NCATS).
